Test results as given in PubChem BioAssay.

Test: PSAC antagonists in infected red cells, primary screen, cell-based, P. falciparum Indochina, OD700, 18 h (AID 1157)
Settings: P. falciparum Indochina infected erythrocytes, osmotic lysis OD700, 18 h; higher = more signal, called active from +8 up or from −8 down

z-score, inactive:
COc1ccc([Si](C)(C)[C@H]2[C@H](CCO)O[C@@]3(C(=O)N(Cc4cccc(N5C(=O)COc6ccccc65)c4)c4ccccc43)[C@@H]2C)cc1 1.77
CC(C)(C)OC(=O)CC[C@@]1(C(=O)NCc2ccccc2)N=C(c2ccc(OCCCO)cc2)O[C@@H]1c1ccccc1N=[N+]=[N-] 6.74
CN(C)CCCNC(=O)[C@@]1(c2ccc([N+](=O)[O-])cc2)CC(=O)N(CC23CC4CC(CC(C4)C2)C3)[C@@H]1c1ccc(CO)cc1I 0.352
C=C[C@@H](OC)[C@H](OC(=O)Nc1ccc(SC)cc1)c1ccc(O)c(F)c1 1.31
CCC(CC)C(O)C1C=CC2C(=O)N(c3ccccc3)C(=O)C2N1Nc1ccc(C(C)C)cc1 (stereo unspecified) 0.801
COC(=O)[C@@]1(Cc2ccc(F)cc2)[C@H]2c3cc(C(=O)N(C)C)n(CCc4ccc(O)c(OC)c4)c3C[C@H]2CN1C(=O)c1ccccc1 0.667
CC(C)[Si](C#CCCCC#N)(O[C@H](c1ccccc1)c1cn([C@H](CO)Cc2ccccc2)nn1)C(C)C 0.0616
Cc1cc(C)c(C(O)C2C=CC3C(=O)NC(=O)C3N2Nc2ccc(Cl)cc2Cl)c(C)c1 (stereo unspecified) 0.876
CCOc1cc(C(O)C2C=CC3C(=O)N(C)C(=O)C3N2Nc2ccccc2)ccc1O (stereo unspecified) 1.42
O=C1O[C@H](c2ccccc2)[C@H](c2ccccc2)N2[C@H]1[C@@H](C(=O)Nc1nc3ccccc3s1)[C@]1(C(=O)Nc3ccc(C#CCCO)cc31)[C@H]2c1ccc(O)cc1 1.23
CC(C)OC(=O)C=C1C[C@@H](c2ccc(C(F)(F)F)cc2)O[C@@H](c2ccc(C(F)(F)F)cc2)O1 -1.05
CN(C)C(=O)[C@]1(CCS(=O)(=O)c2ccccc2)N=C(c2ccc(OCCCO)cc2)O[C@@H]1c1ccccc1N=[N+]=[N-] 6.58
C=CCOC(=O)[C@H]1[C@@H]2C(=O)O[C@@H](c3ccccc3)[C@@H](c3ccccc3)N2[C@@H](c2ccc(OCCOC(=O)[C@H]3C[C@H]4C(=O)N[C@@H](CCCCNC(C)=O)C(=O)N4[C@H]3c3ccc(O)cc3)cc2)[C@]12C(=O)Nc1ccccc12 -0.927
CC(CO)N1C(=O)[C@@H]2[C@H]3C(=O)OCC=C[C@H]3OC23C=CCN(Cc2ccccc2)C(=O)[C@@H]13 (stereo partly specified) -1.39
COCCOC(=O)N1C(=O)[C@@]2(c3cc(C#Cc4ccc(OC)cc4)ccc31)[C@H](C(=O)Nc1nc3ccccc3s1)[C@H]1C(=O)O[C@H](c3ccccc3)[C@H](c3ccccc3)N1[C@@H]2c1ccc(O)cc1 1.22
O=C1OCCC=C[C@H]2OC34C=CCN(Cn5nnc6ccccc65)C(=O)[C@H]3N(CCCCCCO)C(=O)[C@@H]4C12 (stereo partly specified) 0.748
CN(C)C(=O)[C@@]1(CCS(=O)(=O)c2ccccc2)N=C(c2ccc(OCCCO)cc2)O[C@H]1c1ccccc1 1.48
CCCCN1CC=CC23O[C@@H]4/C=C\CCC(C)OC(=O)C4[C@H]2C(=O)N(C(CO)C(C)C)[C@@H]3C1=O (stereo partly specified) 0.406
COC(=O)[C@H](Cc1ccccc1)N1CC(/C=C/C2CC2)=C[C@H]1[C@H](O)Cc1ccccc1 0.5
CCCCCCc1nc(C2CC2)cc2c1[Si](C(C)C)(C(C)C)OC2 -1.13
Cc1ccc(S[C@]2(C(=O)NCC(F)(F)F)CC(=O)N(C3CCCCC3)[C@@H]2c2ccc(CO)cc2I)cc1 0.524
CCCC[C@@H]1C[C@H]1[C@@H](NC(=O)Cc1ccccc1)c1ccc(-c2ccccc2)cc1 0.345
COC(=O)[C@@]1(Cc2ccc(OC)cc2)[C@H]2c3cc(C(=O)N(C)C)n(Cc4ccc(Cl)c(C(F)(F)F)c4)c3C[C@H]2CN1C(=O)c1ccccc1 1.21
C=C(C)C1CCC(C(O)C2C=CC3C(=O)N(C)C(=O)C3N2N2CCCCC2)CC1 (stereo unspecified) 1.37
COCCOC(=O)N1C(=O)[C@@]2(c3cc(C#CCNC(N)=O)ccc31)[C@H](C(=O)N1CCc3cc(OC)c(OC)cc3C1)[C@H]1C(=O)O[C@H](c3ccccc3)[C@H](c3ccccc3)N1[C@@H]2c1ccccc1OCCO -0.244
O=C1OCCC/C=C\[C@H]2OC34C=CCN(CCN5CCOCC5)C(=O)[C@H]3N(CCCCCCO)C(=O)[C@@H]4C12 (stereo partly specified) -0.774
